PubChem BioAssay (NCATS)
Results filed as inconclusive are left out. Unless noted, calls come from the whole dose curve; as a rule, active = well fitted curve in either direction with a large enough effect (not every such curve was filed as active); inconclusive = small, poorly fitted or top-dose-only effect, or another doubt; inactive = flat fitted curve, though single readings scatter.

Tests used:
[1] = AP1 Signaling Pathway (AID 357); settings: ME-180 AP-1-bla reporter, EGF-induced, beta-lactamase ratio, 5 h; at 17.2 µM (top of the series) unless noted;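 note: ME-180 reporter cells stimulated with EGF at its EC50 level; % is set by controls: 0 for no effect and ±100 for the full control effect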
In short: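 A ratiometric CCF4 readout (405 nm excitation; 460 and 530 nm emission) quantified AP-1-driven beta-lactamase in ME-180 cells after 5 h with compound and EC50 EGF; AC50 values were derived for activators and inhibitors.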

[2] = NFAT Signaling Pathway (AID 444); settings: Jurkat NFAT-bla M1, carbachol, beta-lactamase ratio, 5 h; at 17.2 µM (top of the series) unless noted;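 note: carbachol stimulus at about its EC50 of 1 µM final; % is set by controls: 0 for no effect and ±100 for the full control effect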
In short: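 Read-out: CCF4 FRET ratio (460 nm/530 nm) after 1 h RT dye loading, used for %activity and AC50 from titration series. Cells: Jurkat NFAT-β-lactamase/M1 line, treated with compound plus 1 uM carbachol for 5 h, 37 °C.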

[3] = Stat Signaling Pathway (AID 446); settings: ME-180 SIE beta-lactamase reporter, IL-6 stimulated, 5 h; at 17.2 µM (top of the series) unless noted;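 note: ME-180 cervical cancer cells given 40 pM IL-6 alongside compound; SIE-controlled beta-lactamase reporter measured as 460/530 nm FRET emission ratio; % is set by controls: 0 for no effect and ±100 for the full control effect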
In short: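 Reporter line: ME-180 cervical carcinoma, SIE-beta-lactamase. Treatment: compound with 40 pM IL-6, 5 hrs, 37 C, in low-serum OPTI-MEM with 10 mM HEPES pH 7.3. Detection: 460/530 nm fluorescence.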

[4] = target: Glucocorticoid receptor (Homo sapiens) (UniProt P04150); assay: GR-GFP Redistribution (AID 450;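 active = compounds whose dose series gives a full or clear partial fitted curve of increased nuclear translocation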; note: potency is the fitted concentration of half-maximal effect)
Glucocorticoid receptor (Homo sapiens), sequence (P04150 whole entry, looked up): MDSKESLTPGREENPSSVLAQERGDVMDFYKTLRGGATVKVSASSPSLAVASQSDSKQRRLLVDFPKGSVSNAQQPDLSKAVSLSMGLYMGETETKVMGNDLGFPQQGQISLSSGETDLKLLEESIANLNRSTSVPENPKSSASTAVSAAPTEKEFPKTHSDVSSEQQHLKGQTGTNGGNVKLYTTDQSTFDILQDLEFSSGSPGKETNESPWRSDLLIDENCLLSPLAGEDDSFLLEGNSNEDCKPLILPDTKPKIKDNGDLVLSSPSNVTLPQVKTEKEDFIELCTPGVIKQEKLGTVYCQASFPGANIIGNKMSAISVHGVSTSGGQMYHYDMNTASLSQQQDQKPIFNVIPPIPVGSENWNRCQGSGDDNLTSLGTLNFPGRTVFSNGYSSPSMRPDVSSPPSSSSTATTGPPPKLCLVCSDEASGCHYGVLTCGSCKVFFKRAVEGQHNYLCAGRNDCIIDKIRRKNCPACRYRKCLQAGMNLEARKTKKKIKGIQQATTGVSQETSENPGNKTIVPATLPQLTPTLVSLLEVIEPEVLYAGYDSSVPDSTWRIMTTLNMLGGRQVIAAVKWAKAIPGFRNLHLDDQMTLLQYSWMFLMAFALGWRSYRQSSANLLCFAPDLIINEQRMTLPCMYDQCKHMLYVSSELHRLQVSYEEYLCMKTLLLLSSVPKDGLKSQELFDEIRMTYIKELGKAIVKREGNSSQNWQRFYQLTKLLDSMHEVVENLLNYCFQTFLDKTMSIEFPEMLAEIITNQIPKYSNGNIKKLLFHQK

Nc1c(C(=O)NCc2ccco2)sc2nc(N3CCOCC3)c3c(c12)CCCC3
inactive: activity change, negative = inhibition [1] -27.5% | activity change, negative = inhibition [2] 16.8% | activity, negative = inhibition [3] -13.4% | Potency [4] > 20.6 µM

Cc1nn2c(-c3ccc(Cl)cc3)nnc2s1
inactive: activity change, negative = inhibition [1] -4.06% | activity change, negative = inhibition [2] -5.76% | activity, negative = inhibition [3] 14.5% | Potency [4] > 20.6 µM

CSc1nc2sc3c(c2c2nnnn12)CCC3
inactive: activity change, negative = inhibition [1] -5.46% | activity change, negative = inhibition [2] -14.8% | activity, negative = inhibition [3] 9.44% | Potency [4] > 20.6 µM

CC(C)COc1nc2ccccc2nc1C(C#N)C(=O)NC1CCCCC1 (centres undefined)
inactive: activity change, negative = inhibition [1] -1.14% | activity change, negative = inhibition [2] 0.574% | activity, negative = inhibition [3] 5.36% | Potency [4] > 20.6 µM

Oc1c(C=NCc2ccncc2)sc2ccccc12
inactive: activity change, negative = inhibition [1] -15.7% | activity change, negative = inhibition [2] -6.22% | activity, negative = inhibition [3] -1.25% | Potency [4] > 20.6 µM

CCOC(=O)/C(C#N)=C1/SC(CCO)C(=O)N1c1ccccc1 (centres undefined)
inactive: activity change, negative = inhibition [1] -6.66% | activity change, negative = inhibition [2] 2.53% | activity, negative = inhibition [3] -3.36% | Potency [4] > 20.6 µM

COc1ccccc1-n1c(=O)c2c3c(sc2n2c(SC)nnc12)CCC3
inactive: activity change, negative = inhibition [1] 6.29% | activity change, negative = inhibition [2] -21.2% | activity, negative = inhibition [3] 14.3% | Potency [4] > 20.6 µM

O=C(NCCCNCc1ccccc1)/C(=N\O)c1ccccc1
inactive: activity change, negative = inhibition [1] -2.86% | activity change, negative = inhibition [2] -1.67% | activity, negative = inhibition [3] 4.93% | Potency [4] > 20.6 µM

c1ccc(Cc2nnc3n2CCCCC3)cc1
inactive: activity change, negative = inhibition [1] -5.05% | activity change, negative = inhibition [2] -13.9% | activity, negative = inhibition [3] 5.83% | Potency [4] > 20.6 µM

CC(=O)C1=C(O)C(=O)N(c2ccc(C(=O)O)cc2)C1c1ccccc1 (centres undefined)
inactive: activity change, negative = inhibition [1] 5.75% | activity change, negative = inhibition [2] -2% | activity, negative = inhibition [3] 0.835% | Potency [4] > 20.6 µM

CCC(=O)N[C@@H]1CC(C(C)(C)NC(=O)CC)CC=C1C (some centres undefined)
inactive: activity change, negative = inhibition [1] 8.41% | activity change, negative = inhibition [2] 6.85% | activity, negative = inhibition [3] 0.886% | Potency [4] > 20.6 µM

N/C(=N\S(=O)(=O)c1ccc(Cl)s1)c1ccccc1
inactive: activity change, negative = inhibition [1] -2.33% | activity change, negative = inhibition [2] -13.4% | activity, negative = inhibition [3] -9.11% | Potency [4] > 20.6 µM

CCCC(CCC(=O)Nc1ccc(C(=O)OC)cc1)C(=O)O (centres undefined)
inactive: activity change, negative = inhibition [1] -9.55% | activity change, negative = inhibition [2] -16.6% | activity, negative = inhibition [3] 11.7% | Potency [4] > 20.6 µM

CSC1=C(C#N)C(C)CC(=O)N1 (centres undefined)
inactive: activity change, negative = inhibition [1] 3.08% | activity change, negative = inhibition [2] -0.632% | activity, negative = inhibition [3] 3.87% | Potency [4] > 20.6 µM

CCOC(=O)CNC(=O)CNC(=O)c1ccc(OCC(C)C)cc1
inactive: activity change, negative = inhibition [1] -5.66% | activity change, negative = inhibition [2] 8.09% | activity, negative = inhibition [3] -1.49% | Potency [4] > 20.6 µM

O=C(NC1CCCCC1)Nn1c(-c2ccccc2)nc2ccccc2c1=O
inactive: activity change, negative = inhibition [1] -2.78% | activity change, negative = inhibition [2] -2.06% | activity, negative = inhibition [3] 13.2% | Potency [4] > 20.6 µM

Cc1cc(NCC2CCCO2)n2c(nc3ccccc32)c1C#N (centres undefined)
inactive: activity change, negative = inhibition [1] -1.4% | activity change, negative = inhibition [2] -16.9% | activity, negative = inhibition [3] -2.4% | Potency [4] > 20.6 µM

Cc1[nH]c2ccc(F)cc2c(=O)c1SC(F)(F)C(F)C(F)(F)F (centres undefined)
inactive: activity change, negative = inhibition [1] -31.7% | activity change, negative = inhibition [2] 10.1% | activity, negative = inhibition [3] -1.13% | Potency [4] > 20.6 µM

Cc1cc(=O)oc2cc(OCC(=O)NCc3cccnc3)ccc12
inactive: activity change, negative = inhibition [1] 0.0607% | activity change, negative = inhibition [2] -8.13% | activity, negative = inhibition [3] -2.73% | Potency [4] > 20.6 µM

Cc1ccc(S(=O)(=O)N(CC(O)CN(C)C)c2ccccc2)cc1 (centres undefined)
inactive: activity change, negative = inhibition [1] 6.2% | activity change, negative = inhibition [2] -0.131% | activity, negative = inhibition [3] 7.64% | Potency [4] > 20.6 µM

COC(=O)C1=C(N)Oc2cc(C)[nH]c(=O)c2C1c1ccncc1 (centres undefined)
inactive: activity change, negative = inhibition [1] -8.66% | activity change, negative = inhibition [2] 2.47% | activity, negative = inhibition [3] -7.56% | Potency [4] > 20.6 µM

CCn1nc(NC(=O)c2cccnc2)c2cc3ccccc3nc21
inactive: activity change, negative = inhibition [1] -12.7% | activity change, negative = inhibition [2] 9.22% | activity, negative = inhibition [3] -4.62% | Potency [4] > 20.6 µM

COC(=O)c1ccc(C2/C(=C(/O)c3ccc(OC)cc3)C(=O)C(=O)N2Cc2ccco2)cc1 (centres undefined)
inactive: activity change, negative = inhibition [1] -4.01% | activity change, negative = inhibition [2] -12% | activity, negative = inhibition [3] -22.4% | Potency [4] > 20.6 µM

O=C(O)c1ccnc(C(=O)O)c1
inactive: activity change, negative = inhibition [1] 8.01% | activity change, negative = inhibition [2] 0.361% | activity, negative = inhibition [3] 10.5% | Potency [4] > 20.6 µM

Cn1c(SCC(=O)N2CCOCC2)nnc1-c1cccc(NC(=O)c2ccccc2F)c1
inactive: activity change, negative = inhibition [1] -25.9% | activity change, negative = inhibition [2] -5.78% | activity, negative = inhibition [3] 12% | Potency [4] > 20.6 µM

O=S(=O)(c1cccc2nsnc12)N1CCN(C/C=C/c2ccccc2)CC1
inactive: activity change, negative = inhibition [1] -6.7% | activity change, negative = inhibition [2] -13.3% | activity, negative = inhibition [3] -15.9% | Potency [4] > 20.6 µM
